The structures appear in SMILES notation. The whole screen tested about 350,000 compounds, of which about 5,500 (1.6%) were called active.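 Rule for the calls: active = significant combined selectivity score with lowered wild-type GFP, culture density cut under 30%, mutant RFP and density less affected; inactive = any of these conditions unmet.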 This excerpt belongs to a sample that is enriched for actives.

This test can be described thus: reduced GFP signal of wild-type E. coli, primary screen, bacterial rRNA inhibitor project, GFP/RFP fluorescence, OD600, single point (AID 720706). Conditions: E. coli WT GFP vs humanized-ribosome RFP mutants, 24 h; GFP signal change (wild-type ribosome): stronger effect = lower value, DMSO median 0, no signal -100; OD600 change: measured here: OD600 growth, DMSO median 0, no signal -100; RFP signal change: measured here: RFP humanized mutant strains, DMSO median 0, no signal -100, concentration not given here.
Take `COc1ccc2c3c([nH]c2c1)[C@@H](CO)N(C(=O)CN1CCOCC1)CC31CCN(C)CC1`: the GFP signal change (wild-type ribosome) is 1.95% (inactive), the OD600 change was 7.83% and the RFP signal change is 0.695%.
The matching figures for `C[C@@H]1CN([C@H](C)CO)C(=O)c2cc(-c3cncnc3)cnc2O[C@@H]1CN(C)Cc1ccc(Oc2ccccc2)cc1`: 1.64% (inactive), 8.99% and 0.949%.
Taken in the same sequence, the figures for `CC(C)NC(=O)/C(C#N)=C\c1ccc(N(C)C)c(Br)c1` were -19.9% (active), -12.4% and 3.85%.
`O=C(CNC(=O)Cc1ccccc1)N=Nc1c(O)[nH]c2ccc(Br)cc12`: the GFP signal change (wild-type ribosome) was -1.63% (inactive), the OD600 change amounted to 10% and the RFP signal change came out at 0.336%.
On to `COc1ccccc1C#Cc1ccc2c(c1)O[C@@H](CN(C)Cc1cncnc1)[C@H](C)CN([C@@H](C)CO)S2(=O)=O`, for which the GFP signal change (wild-type ribosome) is -12.1% (inactive), the OD600 change was -13.6% and the RFP signal change is 10%.
For `COc1ccc(/C=C2\SC(=S)N(CCC(=O)N3CCOCC3)C2=O)cc1OC`, the GFP signal change (wild-type ribosome) is 10.4% (inactive), the OD600 change was 16.7% and the RFP signal change was 0.46%.
Taken in the same sequence, the figures for `COc1ccc(SSc2ccc(OC)cc2C(=O)O)c(C(=O)O)c1` were 11.9% (inactive), 11.8% and -2.19%.
The matching figures for `CNC(=O)c1cccc2nc3ccccc3nc12`: -23.6% (active), -17.7% and -6.61%.
As for `CCN(CC)CCN(C(=O)c1cc(Cl)sc1Cl)c1nc2cc3c(cc2s1)OCO3`, the GFP signal change (wild-type ribosome) was 4.27% (inactive), the OD600 change is -1.1% and the RFP signal change was -0.673%.
With `Cc1[nH]c2ccc(C(=O)N3CCN(C)CC3)cc2c1C`, the GFP signal change (wild-type ribosome) was 6.6% (inactive), the OD600 change was 11% and the RFP signal change is 3.29%.
Taken in the same sequence, the figures for `Cc1nc2nc[nH]n2c(=O)c1C/C=C/c1ccccc1` were -22.4% (active), 1.36% and -5.82%.
As to `CCOC(=O)C1(C)NC(c2ccco2)C2C(=O)N(c3ccccc3)C(=O)C21` (centres undefined), the GFP signal change (wild-type ribosome) is 7.82% (inactive), the OD600 change was 18.6% and the RFP signal change is 3.41%.
Regarding `N#Cc1cccc(C(=O)NCC2CCN(C(=O)C(=O)c3cc4ccccc4o3)CC2)c1`, the GFP signal change (wild-type ribosome) was -2.59% (inactive), the OD600 change is -1.64% and the RFP signal change came out at -0.945%.
With `CC(C)NC(=O)Nc1ccc2c(c1)C(=O)N(C)[C@@H]1CC[C@H](CC(=O)NCC3CCCCC3)O[C@@H]1CO2`, the GFP signal change (wild-type ribosome) was -0.35% (inactive), the OD600 change is -6% and the RFP signal change is 0.584%.
Turning to `C[C@@H]1CCCCO[C@H](CN(C)S(=O)(=O)c2ccccc2)[C@@H](C)CN([C@H](C)CO)C(=O)c2cc(NC(=O)Nc3ccc(F)cc3)ccc2O1`, the GFP signal change (wild-type ribosome) was 4.23% (inactive), the OD600 change is 5.59% and the RFP signal change is -0.807%.
For the compound `O=C(NC1CCC1)[C@@H]1[C@@H](CO)[C@@H]2Cn3c(ccc(/C=C/c4ccccc4)c3=O)[C@@H]2N1Cc1ccncc1`, the GFP signal change (wild-type ribosome) was -9.73% (inactive), the OD600 change was -7.87% and the RFP signal change came out at 7.36%.
Taken in the same sequence, the figures for `CS(=O)(=O)N(CC(=O)N/N=C/c1ccccn1)c1ccc(Oc2ccccc2)cc1` were -25.9% (active), -12.1% and -0.663%.
With `COc1ccc(-c2nc(N)ncc2-c2ccc(Cl)cc2)c(O)c1`, the GFP signal change (wild-type ribosome) was -4.3% (inactive), the OD600 change is -9.82% and the RFP signal change stood at 0.567%.
Turning to `Cc1cc(C)cc(OCC(=O)Nc2ccc(N3CCOCC3)cc2N2CCOCC2)c1`, the GFP signal change (wild-type ribosome) was -2.33% (inactive), the OD600 change is 6.13% and the RFP signal change amounted to 0.039%.
With `COCCNc1nc(Nc2ccccc2Cl)c2sc(-c3ccccc3)cc2n1`, the GFP signal change (wild-type ribosome) is -0.73% (inactive), the OD600 change came out at 28.1% and the RFP signal change was determined as -2.05%.
Regarding `COc1ccc(NC(=O)CSc2nc(SC)ns2)c(OC)c1`, the GFP signal change (wild-type ribosome) was -4.47% (inactive), the OD600 change is -9.82% and the RFP signal change worked out at 2.07%.
The matching figures for `C[C@@H]1CN([C@H](C)CO)C(=O)c2cc(NC(=O)Cn3cnnn3)ccc2O[C@@H]1CN(C)Cc1ccc(C(F)(F)F)cc1`: -1.05% (inactive), -5.5% and -0.189%.
`O=C(Nc1ccccc1)N1C[C@H]2[C@@H](c3ccccc31)[C@H](CO)N2Cc1ccc(F)cc1`: the GFP signal change (wild-type ribosome) is -4.61% (inactive), the OD600 change was found to be -3.58% and the RFP signal change was 0.773%.
For the compound `CCCNC(=O)N1CC(=O)N2[C@@H](CO)[C@H](c3ccc(-c4ccc(C)cc4)cc3)[C@@H]2C1`, the GFP signal change (wild-type ribosome) is 2.33% (inactive), the OD600 change was 1.16% and the RFP signal change is -7.67%.
On to `Cc1noc(C)c1NC(=O)N(C)C[C@@H]1Oc2ccc(NC(=O)CCN3CCOCC3)cc2CC(=O)N([C@H](C)CO)C[C@@H]1C`, for which the GFP signal change (wild-type ribosome) was -0.675% (inactive), the OD600 change was 4.65% and the RFP signal change is -1.87%.
With `C[C@H](CO)N1C[C@H](C)[C@H](CN(C)CC2CC2)OCCCC[C@H](C)Oc2ccc(NS(=O)(=O)c3cccs3)cc2C1=O`, the GFP signal change (wild-type ribosome) is -0.767% (inactive), the OD600 change is -2.73% and the RFP signal change is -0.839%.
Turning to `CN(C)CCOCCOc1ccc(Cl)c2ccccc12`, the GFP signal change (wild-type ribosome) is -18.5% (active), the OD600 change is -8.69% and the RFP signal change was 3.22%.
Turning to `Cc1ccc(C(=O)N2CCCc3ccccc32)c(Cl)c1`, the GFP signal change (wild-type ribosome) is -20.5% (inactive), the OD600 change worked out at -35.7% and the RFP signal change came to -12.1%.
The matching figures for `Cc1nnc(N/N=C/c2ccccn2)[nH]c1=O`: -26% (active), 6.61% and 2.3%.
As for `O=C(C1CCCC1)N1CC(=O)N2[C@H](CO)[C@H](c3ccc(Br)cc3)[C@@H]2C1`, the GFP signal change (wild-type ribosome) is -0.977% (inactive), the OD600 change is -0.944% and the RFP signal change stood at 0.246%.
Regarding `CSc1ccc(CNCCN2CCOCC2)cc1`, the GFP signal change (wild-type ribosome) is 6.43% (inactive), the OD600 change was 16.1% and the RFP signal change was -0.625%.
Take `CO[C@@H](CN(C)S(=O)(=O)c1ccc(F)cc1)[C@H](C)CN(C(=O)Nc1ccccc1F)[C@@H](C)CO`: the GFP signal change (wild-type ribosome) was -3.35% (inactive), the OD600 change is 0.819% and the RFP signal change turned out to be -3.65%.
The matching figures for `COc1ccccc1N1CCN(Cc2ccc(OC)c3ccccc23)CC1`: -21.9% (active), -8.32% and -3.95%.
